A selection: hits, their analogues and other compounds. The true share with any hit is near 2%.
CtBP-E1A inh: inhibitors of CtBP/E1A interaction | activity change, % (concentration not given with the values) | AlphaScreen GST-E1A/His-CtBP binding, 1536-well; stronger effect = lower value | 340,000 compounds, 0.49% hits
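Homogeneous bead-based format: GST-tagged E1A captured on glutathione donor beads, His-tagged CtBP on nickel acceptor beads; compounds precede bead addition by 2 h at 37 °C.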
KCNH2 3.1 inh: inhibitors of human KCNH2 3.1 potassium channel isoform; U2OS KCNH2 3.1, thallium flux FluxOr; stronger effect = lower value; activity change, % (tested at about 1.8 µM); 340,000 compounds, 0.95% hits; AID 720553;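 active means maximum activity change below -70%; inconclusive means maximum activity change from -70% to -50%; inactive means maximum activity change above -50%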;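 further: thallium influx rate constant from kinetic fluorescence after stimulation buffer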
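FluxOr-based Tl+ influx in U2OS cells transduced with KCNH2 3.1 virus; rate constants normalized to DMSO controls.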
JMJD2E inh: inhibitors of human JMJD2E histone demethylase. JMJD2E catalytic domain, FDH-coupled NADH fluorescence (FDH is formaldehyde dehydrogenase). Potency, µM (titrated, usually from 57.1 µM), inactives show at the highest dose activity change, negative = inhibition, most hits filed as inhibitors. 230,000 compounds, 1.6% hits; active means well fitted inhibition curve with a large enough effect, not every such curve was filed as active; inconclusive means small, poorly fitted or top-dose-only effect, or another doubt; inactive means no such curve, though single readings can be large or run the other way;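 further: potency means the concentration at half of the fitted maximal effect; 0% = wells with enzyme and -100% = buffer wells without enzyme; nearly all actives have a fitted effect of over 50% in size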
KCNH2 WT inh: inhibitors of human wildtype KCNH2 potassium channel; activity change, % at 1.84 µM; AID 720551; 340,000 compounds, 0.37% hits; U2OS, BacMam KCNH2, thallium flux FluxOr; stronger effect = lower value;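 active means maximum activity change below -70%; inconclusive means maximum activity change between -70% and -50%; inactive means maximum activity change above -50%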
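U2OS cells were transduced with wild-type KCNH2 virus (2.03 x 10^8 / mL) for 4 h at room temperature, then cultured overnight at 37 C. Thallium flux was read with FluxOr dye. Rate constants were normalized to DMSO controls.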
Six1-Eya2 inh: inhibitors of human Six1/Eya2 interaction | Q15475+O00167 | AlphaScreen GST-Six1/His-Eya2 binding, biochemical; stronger effect = lower value | activity change, % (no concentration beside the values) | 360,000 compounds, 0.56% hits
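GST-Six1 + His-Eya2 (5X stock: 250/500 nM); Tris pH 8.0, 300 mM NaCl, 0.05% BSA, 0.02% Tween 20; GSH donor/Ni acceptor beads; 1 h 37 °C dark; AlphaScreen readout.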
* = called active by the depositor; ? = inconclusive; . = no result shown. Unless noted, no stated cut-off is given here; in the data, active means activity change below about -65%; inconclusive means mostly about -30% to -63%; inactive means weaker than that. Unless noted, on the % scale 0 is the no-effect control and ±100 the full control effect.

SMILES	CtBP-E1A inh	KCNH2 3.1 inh	JMJD2E inh	KCNH2 WT inh	Six1-Eya2 inh
O=C(c1ccc2c(c1)OCO2)C1CCCN(Cc2ccc3cccc(F)c3n2)C1 (stereo unspecified)	-5	-101*	-5%	-25	-10
Clc1cccc(N/N=C/c2ccc(N3CCOCC3)s2)c1	-7	-19	11µM*	8	-15
Cc1ccc2c(CN3CCN(Cc4ccc5c(c4)OCO5)CC3)cc(=O)oc2c1C	1	-31	-12%	41	4
COc1ccc2ccccc2c1C(=O)/C=C\c1ccoc1	12	-2	25µM*	4	3
CC(=O)c1c2c3c(cccc3n(C)c1=O)C(=O)c1ccccc1-2	.	12	.	-9	-22
Cc1ccc(OCCN2CCN(c3ncnc4sc(C)c(C)c34)CC2)cc1	-19	-79*	4%	-3	-19
O=C(NCCc1nc2ccccc2[nH]1)/C(=C/c1ccc(F)cc1)NC(=O)c1ccco1	.	0	1%	-72*	-3
COc1ccc2c(c1)sc(N)[n+]2Cc1cc(C)cc2cccnc12	-6	-77*	0%	16	-15
Oc1ccc(NCc2cccc(OCc3ccc(F)cc3)c2)cc1	.	-7	-2%	2	1
COC(=O)C1=C(O)/C(=C\c2cc(C)n(-c3ccccc3F)c2C)N=C1C	-2	8	22µM*	-5	-7
CCn1c(=O)cc(OCC(=O)NCc2cccnc2)c2ccccc21	7	-7	-5%	-38	-2
Cc1cccc(NC(c2ccc(O)cc2)c2ccc3ccc(C)nc3c2O)n1 (stereo unspecified)	?	-3	?	4	-23
COc1ccc2c3c(cccc13)C(=O)N(O)C2=O	?	15	?	2	?
COc1cc(Br)cc(/C=N/NC(=O)Cc2ccccc2)c1O	3	10	.	12	?
COCCCN(C(=S)Nc1cc(C)cc(C)c1)C(C)c1ccncc1 (stereo unspecified)	1	-72*	-4%	-2	4
Cc1ccc(C(=O)Oc2cc(C)n(C)c(=O)c2)cc1	-23	5	-3%	4	-95*
CCCC(=O)Nc1c2c(nn1-c1ccccc1)CSC2	.	-114*	.	7	2
CN(C)c1ccc(CNc2ncc(Br)cc2Br)cc1	?	8	-3%	1	-66*
CCCCN(CCCC)C(=O)C1(P(=O)(c2ccccc2)c2ccccc2)CCC1	-1	6	-1%	1	-2
COc1cc([N+](=O)[O-])cc(/C=N/NC(=O)c2cccnc2)c1O	-92*	-7	8.9µM*	2	-90*
O=C(O)c1cc(O)c2c(c1)[C@H]([C@H]1c3cc(C(=O)O)cc(O)c3C(=O)c3c(O[C@@H]4O[C@H](CO)[C@@H](O)[C@H](O)[C@H]4O)cccc31)c1cccc(OC3O[C@H](CO)[C@@H](O)[C@H](O)[C@H]3O)c1C2=O (stereo partly specified)	?	0	.	8	-74*
N#Cc1c(-c2ccc(F)cc2)c2c([nH]c1=O)-c1ccccc1OC2	13	0	?	5	9
CCCCN1CC(=O)N2[C@H](c3ccc(Cl)cc3)[C@@H]3C(=O)N(CC)C(=O)[C@@H]3[C@]2(C)C1=O	1	-115*	.	0	-1
Cc1nc(N2CCOCC2)nc(OC(C)C)c1[N+](=O)[O-]	-7	21	-5%	-3	23
C/C(CC(=O)N1CCN(C=O)CC1)=N\NC(=O)c1cc2ccccc2cc1O	5	10	28µM*	3	-21
COC(=O)c1ccccc1NC(=O)Cn1cnc2c(cnn2-c2ccc(C)c(C)c2)c1=O	7	2	.	-1	6
CCOc1cccc2cc(C(=O)NCc3ccccc3Cl)c(=O)oc12	4	15	.	0	0
Cc1cccc(-n2c(=O)[nH]c3c(C(N)=O)nc(-c4ccccc4Cl)nc32)c1	5	-3	1.8µM*	-6	3
CC(=O)N1CCN(C(=O)CSc2nc3c(cnn3-c3ccccc3)c(=O)[nH]2)CC1	-1	-1	4%	-4	-6

Screening data as filed in PubChem.
